# Experimental data taken from ChEMBL document CHEMBL5308504, “Tm Shift (DSF) assay results for EUbOPEN Chemogenomics Library” (2023).
# Experiments:
# Details in all cases: Compound concentration 20.0 uM, Protein concentration 2.0 uM, Result type QC Liability
# [1] = target: Tyrosine-protein kinase ABL1 (Homo sapiens) (UniProt P00519)
# [2] = target: Cyclin-dependent kinase 2 (Homo sapiens) (UniProt P24941)
# [3] = target: Casein kinase I isoform delta (Homo sapiens) (UniProt P48730)
# [4] = target: Glycogen synthase kinase-3 beta (Homo sapiens) (UniProt P49841)
# [5] = target: Mitogen-activated protein kinase 1 (Homo sapiens) (UniProt P28482)
# [6] = target: T1, Aurora kinase A (Homo sapiens) (UniProt O14965)
# T1 sequence (whole entry): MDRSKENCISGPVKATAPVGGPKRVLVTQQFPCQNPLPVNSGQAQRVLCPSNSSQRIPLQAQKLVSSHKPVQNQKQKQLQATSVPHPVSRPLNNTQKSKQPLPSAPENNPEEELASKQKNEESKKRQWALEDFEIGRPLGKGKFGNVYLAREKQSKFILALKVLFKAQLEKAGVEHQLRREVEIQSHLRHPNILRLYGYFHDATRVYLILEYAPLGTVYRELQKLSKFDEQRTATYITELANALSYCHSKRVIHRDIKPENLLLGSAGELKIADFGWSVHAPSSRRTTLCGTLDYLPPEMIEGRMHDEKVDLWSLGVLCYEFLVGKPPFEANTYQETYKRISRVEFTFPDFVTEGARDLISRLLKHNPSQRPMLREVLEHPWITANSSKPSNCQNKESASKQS
# [7] = target: T2, Transcription intermediary factor 1-alpha (Homo sapiens) (UniProt O15164)
# T2 sequence (whole entry): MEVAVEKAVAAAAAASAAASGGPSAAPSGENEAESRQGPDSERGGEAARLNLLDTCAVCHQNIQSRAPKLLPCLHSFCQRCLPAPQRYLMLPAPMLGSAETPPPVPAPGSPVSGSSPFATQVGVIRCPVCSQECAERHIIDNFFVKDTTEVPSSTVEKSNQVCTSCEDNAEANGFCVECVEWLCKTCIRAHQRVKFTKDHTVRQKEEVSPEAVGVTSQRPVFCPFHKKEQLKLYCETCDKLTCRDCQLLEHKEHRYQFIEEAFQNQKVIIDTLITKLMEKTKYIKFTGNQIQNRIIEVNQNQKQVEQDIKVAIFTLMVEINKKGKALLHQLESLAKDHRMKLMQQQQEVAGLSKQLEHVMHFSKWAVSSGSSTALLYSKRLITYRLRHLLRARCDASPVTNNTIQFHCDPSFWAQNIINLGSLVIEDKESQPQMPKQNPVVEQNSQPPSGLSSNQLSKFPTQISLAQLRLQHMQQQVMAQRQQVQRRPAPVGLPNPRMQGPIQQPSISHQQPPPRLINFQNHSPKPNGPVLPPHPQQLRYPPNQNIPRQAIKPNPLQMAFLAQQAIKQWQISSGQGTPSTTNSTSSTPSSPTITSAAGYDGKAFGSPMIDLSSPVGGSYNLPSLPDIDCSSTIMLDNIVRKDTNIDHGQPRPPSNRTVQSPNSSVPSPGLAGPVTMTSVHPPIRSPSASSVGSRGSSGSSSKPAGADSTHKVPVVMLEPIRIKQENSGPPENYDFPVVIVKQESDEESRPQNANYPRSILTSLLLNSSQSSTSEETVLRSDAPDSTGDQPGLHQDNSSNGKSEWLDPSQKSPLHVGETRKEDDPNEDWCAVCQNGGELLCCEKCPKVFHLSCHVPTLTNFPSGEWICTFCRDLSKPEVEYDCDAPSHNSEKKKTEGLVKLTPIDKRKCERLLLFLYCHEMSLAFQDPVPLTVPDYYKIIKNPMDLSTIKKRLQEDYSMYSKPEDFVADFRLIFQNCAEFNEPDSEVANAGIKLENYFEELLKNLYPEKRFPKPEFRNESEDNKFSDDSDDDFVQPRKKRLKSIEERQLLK
# Casein kinase I isoform delta (Homo sapiens), sequence (P48730 whole entry, looked up, canonical isoform): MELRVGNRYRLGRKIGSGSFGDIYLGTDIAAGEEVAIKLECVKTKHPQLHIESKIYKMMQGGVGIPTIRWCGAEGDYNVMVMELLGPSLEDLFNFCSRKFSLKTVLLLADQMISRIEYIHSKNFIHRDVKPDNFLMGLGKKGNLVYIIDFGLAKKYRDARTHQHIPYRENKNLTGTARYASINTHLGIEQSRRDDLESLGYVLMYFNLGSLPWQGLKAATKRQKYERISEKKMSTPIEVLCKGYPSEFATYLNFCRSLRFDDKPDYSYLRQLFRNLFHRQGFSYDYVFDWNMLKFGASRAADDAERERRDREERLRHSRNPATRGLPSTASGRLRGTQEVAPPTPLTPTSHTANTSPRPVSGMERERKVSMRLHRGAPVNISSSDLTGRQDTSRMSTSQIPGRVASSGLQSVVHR
# Mitogen-activated protein kinase 1 (Homo sapiens), sequence (P28482 whole entry): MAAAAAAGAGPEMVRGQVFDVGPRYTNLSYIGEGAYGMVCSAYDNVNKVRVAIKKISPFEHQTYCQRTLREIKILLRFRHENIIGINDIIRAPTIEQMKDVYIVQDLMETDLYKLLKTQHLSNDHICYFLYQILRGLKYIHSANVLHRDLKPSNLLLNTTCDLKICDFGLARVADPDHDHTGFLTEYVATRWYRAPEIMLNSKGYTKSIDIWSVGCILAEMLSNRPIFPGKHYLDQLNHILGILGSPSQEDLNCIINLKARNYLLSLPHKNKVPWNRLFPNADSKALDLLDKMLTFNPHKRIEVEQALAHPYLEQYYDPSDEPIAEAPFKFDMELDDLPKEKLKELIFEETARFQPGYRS
# Tyrosine-protein kinase ABL1 (Homo sapiens), sequence (P00519 whole entry): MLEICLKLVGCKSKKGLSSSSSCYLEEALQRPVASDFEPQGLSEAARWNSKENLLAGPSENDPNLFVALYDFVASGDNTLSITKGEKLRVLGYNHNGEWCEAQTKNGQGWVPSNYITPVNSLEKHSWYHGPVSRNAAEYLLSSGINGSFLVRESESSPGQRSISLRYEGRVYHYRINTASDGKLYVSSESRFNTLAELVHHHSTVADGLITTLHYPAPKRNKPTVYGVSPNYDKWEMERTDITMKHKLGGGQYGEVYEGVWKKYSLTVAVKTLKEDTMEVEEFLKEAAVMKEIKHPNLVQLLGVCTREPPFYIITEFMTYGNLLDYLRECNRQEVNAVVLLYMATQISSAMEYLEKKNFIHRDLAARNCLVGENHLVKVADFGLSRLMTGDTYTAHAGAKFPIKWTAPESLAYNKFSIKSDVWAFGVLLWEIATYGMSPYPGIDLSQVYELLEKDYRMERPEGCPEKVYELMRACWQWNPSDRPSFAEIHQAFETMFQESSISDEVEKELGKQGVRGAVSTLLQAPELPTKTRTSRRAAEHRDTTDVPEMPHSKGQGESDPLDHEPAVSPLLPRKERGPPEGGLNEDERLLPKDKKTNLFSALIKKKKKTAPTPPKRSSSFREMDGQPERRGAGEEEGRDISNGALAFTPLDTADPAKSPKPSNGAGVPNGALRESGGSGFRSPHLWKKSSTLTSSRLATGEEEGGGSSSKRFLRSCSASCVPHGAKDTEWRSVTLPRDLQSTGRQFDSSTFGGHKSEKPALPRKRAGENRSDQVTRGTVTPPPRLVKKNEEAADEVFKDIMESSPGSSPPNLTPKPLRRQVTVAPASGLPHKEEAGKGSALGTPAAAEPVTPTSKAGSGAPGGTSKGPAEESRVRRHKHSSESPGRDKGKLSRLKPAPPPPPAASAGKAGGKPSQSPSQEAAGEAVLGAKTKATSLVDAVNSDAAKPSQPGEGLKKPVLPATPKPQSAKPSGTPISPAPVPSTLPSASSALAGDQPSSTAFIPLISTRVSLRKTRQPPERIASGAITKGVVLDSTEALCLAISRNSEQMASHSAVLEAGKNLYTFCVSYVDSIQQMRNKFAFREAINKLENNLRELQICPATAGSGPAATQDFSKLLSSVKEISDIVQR
# Glycogen synthase kinase-3 beta (Homo sapiens), sequence (P49841 whole entry, looked up): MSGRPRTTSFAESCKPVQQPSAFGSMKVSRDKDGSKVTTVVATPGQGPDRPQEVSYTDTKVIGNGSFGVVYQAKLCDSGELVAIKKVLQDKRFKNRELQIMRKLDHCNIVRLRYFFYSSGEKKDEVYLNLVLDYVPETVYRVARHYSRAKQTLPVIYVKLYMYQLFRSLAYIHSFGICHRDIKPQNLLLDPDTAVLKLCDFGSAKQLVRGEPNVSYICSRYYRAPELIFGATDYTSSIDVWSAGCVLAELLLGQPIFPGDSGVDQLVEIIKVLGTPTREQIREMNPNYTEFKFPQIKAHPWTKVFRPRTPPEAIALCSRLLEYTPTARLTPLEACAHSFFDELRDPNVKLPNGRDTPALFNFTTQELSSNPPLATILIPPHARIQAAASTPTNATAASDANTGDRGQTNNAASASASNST
SMILES,ΔTm [1] [°C],ΔTm [2] [°C],ΔTm [3] [°C],ΔTm [4] [°C],ΔTm [5] [°C],ΔTm [6] [°C],ΔTm [7] [°C]
COc1nc2ccc([C@@](O)(c3ccc(Cl)cc3)c3cncn3C)cc2c(Cl)c1Cc1ccc(-n2cccn2)cc1,-0.22,-0.1,-0.84,-1.9,-0.39,-0.59,-0.54
CCOP(=O)(OCC)C(=Cc1cc(C(C)(C)C)c(O)c(C(C)(C)C)c1)P(=O)(OCC)OCC,-0.09,0.15,0.17,-0.29,0.15,-1.17,-3.9
CNc1nc(-c2cc(C(=O)N3CCN(Cc4ccc(Cl)cc4)CC3)c(Cl)cn2)cs1,-0.06,0.89,0.17,0.59,0.23,-0.18,0.39
C[C@@H]1CC[C@@]2(OC1)O[C@H]1[C@@H](O)[C@H]3[C@@H]4CC[C@H]5C[C@@H](O[C@@H]6O[C@H](CO)[C@H](O[C@@H]7O[C@H](CO)C(O)[C@H](O[C@@H]8OC[C@@H](O)[C@H](O)[C@H]8O)[C@H]7O[C@@H]7O[C@H](CO)[C@H](O)[C@H](O[C@@H]8O[C@H](CO)[C@@H](O)[C@H](O)[C@H]8O)[C@H]7O)[C@H](O)[C@H]6O)[C@H](O)C[C@]5(C)[C@H]4CC[C@]3(C)[C@H]1[C@@H]2C (stereo not given in full),0.2,0.55,0.07,-0.93,0.27,-0.73,-3.45
CS(=O)(=O)c1ccc(-c2cnc(N)c(C(=O)Nc3ccccc3)n2)cc1,0.67,0.23,-0.19,3.54,0.38,0.45,-1.74
C[C@@H](CO)CCC[C@@H](C)[C@H]1CC[C@H]2[C@@H]3CC=C4C[C@@H](O)CC[C@]4(C)[C@H]3CC[C@]12C,0.11,0.17,0.59,-0.96,0.35,-1.67,-3
C=C[C@@]12CCc3cc(O)ccc3[C@H]1CC[C@@]1(C)[C@H]2CC[C@@H]1O,0.27,0.21,0.08,1.27,0.21,0,-0.42
CCN1C(=O)C(c2cccc(C(=O)O)c2)C(=O)N(c2ccccc2)c2cc(C(F)(F)F)ccc21 (stereo not given),-0.5,-0.13,0.29,-1.43,0.17,-0.25,0.23
COP(=O)(CCC(N)C(=O)O)Oc1cccc(CC(=O)O)c1 (stereo not given),-0.06,0.07,0.36,-0.02,0.13,-0.17,0.32
CCCn1cc(-c2cc(C3C(=O)N(CC)c4ccc(C(F)(F)F)cc4N(c4ccccc4)C3=O)cc(OC)c2O)cn1 (stereo not given),-0.36,1.16,0.47,-1.32,-7.84,0.54,0.28
CN(C(=O)CCOCCOCCOCCOCCNc1cccc2c1C(=O)N(C1CCC(=O)NC1=O)C2=O)[C@H]1CC[C@@]2(C)[C@@H](CC[C@@H]3[C@@H]2CC[C@]2(C)[C@@H](c4ccc5ccncc5c4)CC[C@@H]32)C1 (stereo not given in full),1.62,0.45,-6.92,2.49,-1.53,-1.77,0
Cc1ccc2c(N)c(C(=O)NC3CCc4cc(N5CC6CCC(C5)N6)ccc4C3)sc2n1 (stereo not given),0.14,-0.27,0.27,-0.23,0.3,-0.05,-1.89
O=C1CCC(N2Cc3cc(CNC(=O)C(F)(F)c4ccc(Cl)cc4)ccc3C2=O)C(=O)N1 (stereo not given),0.53,0.76,0.06,0.18,0.34,-0.46,-0.96
CO[C@H](C)CN1CC[C@]2(C)c3cccc(O)c3C[C@H]1C2(C)C,0.1,0.52,0.27,-0.29,-0.17,-0.21,0.19
C=CC(=O)Nc1cc(-c2nn(C3CCC(N4CCN(C(C)=O)CC4)CC3)c3ncnc(N)c23)ccc1Oc1ccccc1 (stereo not given),0.84,0.18,0.89,-1.12,0.34,4.07,-1.68
COc1ccc(OC(=O)N(CC(=O)O)Cc2ccc(OCCc3nc(-c4ccccc4)oc3C)cc2)cc1,0.16,-0.27,0.56,-1.96,0.18,-0.93,-4.78
CCC(=O)O[C@@H](OP(=O)(CCCCc1ccccc1)CC(=O)N1C[C@H](C2CCCCC2)C[C@H]1C(=O)O)C(C)C (stereo not given in full),0.01,0.46,-0.25,-0.61,0.22,-1.22,-3.14
CO[C@@H](C)CN1CC[C@]2(C)c3cc(O)ccc3C[C@H]1C2(C)C,0.73,0.61,0.53,-0.14,0.27,-0.25,0.53
C[C@]12CC[C@@H]3c4ccc(C(N)=O)cc4CC[C@H]3[C@@H]1CC=C2c1cncc(F)c1,0.15,-0.32,-4.77,0,0.35,2.37,0.2
C=CC(=O)Nc1ccc2[nH]c(=O)n(C3CCN(Cc4ccc(-c5ccc6c(c5)NC(=O)CO6)cc4)CC3)c2c1,0.74,-0.1,0.68,3.14,0.64,1.01,-2.17
